This is a sample that favours compounds with a hit; in the whole collection about 11% have one here.
FLuc inh: Photinus pyralis luciferase inhibition. P08659. purified P. pyralis luciferase, luminescence, biochemical. Potency, µM (doses to about 115 µM), usual class: inhibitors. actives 2.5% (n = 76,000); note: nearly all actives have a fitted effect of over 65% in size
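Purified 10nM P. pyralis luciferase with 10uM D-luciferin and 10uM ATP in 50mM Tris acetate pH 7.5, 10mM Mg acetate, 0.01% Tween-20, 0.05% BSA. qHTS titration; luminescence read by CCD imager.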
HEK cytotox: HEK 293 cell cytotoxicity | actives 6.6% (n = 94,000) | Potency, µM (titrated, usually from 115 µM), for inactives: at the highest dose activity change, negative = cytotoxicity, usual class: inhibitors | HEK 293 viability, ATP luminescence (CellTiter-Glo), 48-72 h; note: nearly all actives have a fitted effect of over 60% in size
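HEK 293 cells at 250 cells/well were exposed to compounds by pintool transfer for 48 or 72 hr at 37 degree Celsius, 5% CO2. Viability was read as ATP-coupled luminescence with CellTiter-Glo after 10 min at room temperature.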
NPR1 antag: human Npr1 receptor antagonism; P16066; Potency, µM (series often up to 46.3 µM), inactives show top-dose activity change, negative = inhibition, actives largely listed as inhibitors; actives 1.6% (n = 76,000); AID 1347048; HEK293 hNpr1 GloSensor cGMP, ANP-stimulated luminescence; calls by dose curve; note: nearly all actives have a fitted effect of over 60% in size
Target sequence (P16066 whole entry, looked up): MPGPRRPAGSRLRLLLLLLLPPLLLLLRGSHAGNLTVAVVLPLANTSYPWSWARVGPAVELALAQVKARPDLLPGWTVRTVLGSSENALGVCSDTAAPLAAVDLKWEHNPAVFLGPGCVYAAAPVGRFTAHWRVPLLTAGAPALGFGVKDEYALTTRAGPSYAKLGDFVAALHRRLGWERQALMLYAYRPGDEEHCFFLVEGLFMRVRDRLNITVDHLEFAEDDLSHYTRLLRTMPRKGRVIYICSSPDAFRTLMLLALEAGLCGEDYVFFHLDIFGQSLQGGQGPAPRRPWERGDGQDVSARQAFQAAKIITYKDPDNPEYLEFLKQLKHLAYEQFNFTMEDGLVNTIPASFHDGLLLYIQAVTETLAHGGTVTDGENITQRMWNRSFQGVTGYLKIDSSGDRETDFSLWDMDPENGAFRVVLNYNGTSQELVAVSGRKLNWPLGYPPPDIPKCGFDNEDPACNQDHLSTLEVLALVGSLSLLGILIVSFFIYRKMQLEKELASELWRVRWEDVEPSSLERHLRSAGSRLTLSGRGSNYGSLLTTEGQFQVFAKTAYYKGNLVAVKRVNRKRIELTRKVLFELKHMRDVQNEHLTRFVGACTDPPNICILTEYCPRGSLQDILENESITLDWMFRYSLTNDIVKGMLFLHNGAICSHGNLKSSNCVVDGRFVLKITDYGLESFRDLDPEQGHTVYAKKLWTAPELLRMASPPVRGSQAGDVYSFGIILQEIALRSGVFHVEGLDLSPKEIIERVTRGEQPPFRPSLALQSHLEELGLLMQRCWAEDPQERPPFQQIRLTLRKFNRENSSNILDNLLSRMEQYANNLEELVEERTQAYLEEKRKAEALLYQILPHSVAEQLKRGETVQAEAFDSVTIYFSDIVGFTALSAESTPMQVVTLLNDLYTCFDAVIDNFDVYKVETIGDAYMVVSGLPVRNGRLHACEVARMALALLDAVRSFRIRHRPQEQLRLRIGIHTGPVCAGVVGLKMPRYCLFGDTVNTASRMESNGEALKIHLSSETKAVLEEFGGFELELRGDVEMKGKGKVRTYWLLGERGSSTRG
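HEK293 cells stably expressing human Npr1 and cGMP GloSensor pGS-40F, loaded 2 h with 2% GloSensor reagent, given compound 30 min at room temperature. Luminescence read before and 20 min after 0.1 nM hNppA.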
NIH3T3 tox: NIH 3T3 cell cytotoxicity; NIH 3T3 viability, CellTiter-Glo ATP luminescence, 48-72 h; Potency, µM (highest dose often 96.7 µM), for the others: at the highest dose activity change, negative = cytotoxicity, usual class: inhibitors; actives 4.3% (n = 94,000); AID 1345082; note: nearly all actives have a fitted effect of over 55% in size
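Cytotoxicity is measured as loss of cellular ATP: NIH 3T3 cells (400/well) are exposed to compound for 48 or 72 hr at 37 °C, then CellTiter-Glo luminescence is imaged after 10 min at room temperature.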
An asterisk follows results filed as active; [ ] = dose if it differs, or a comment. Unless noted, calls come from the whole dose curve; as a rule, active = well fitted curve in the direction sought with a large enough effect; inconclusive = small, poorly fitted or top-dose-only effect, or another doubt; inactive = no such curve, though single readings can be large; an effect the other way counts as inactive or inconclusive. % is set by controls: 0 for no effect and ±100 for the full control effect; potency is the fitted concentration of half-maximal effect.

O=C(c1ccc(F)cc1)N1CCN(c2nccc(Nc3ccccc3F)n2)CC1 was read as HEK cytotox 40µM* and NIH3T3 tox 32µM*.
Screening O=C(NCc1cccnc1)c1nc(-c2ccc(Cl)cc2)c2ccccn12 returned FLuc inh inactive, HEK cytotox inconclusive, NPR1 antag 0% and NIH3T3 tox -23%.
Screening Fc1cccc(Cc2noc(-c3nc(-c4ccccc4)no3)n2)c1 returned FLuc inh inactive, HEK cytotox inconclusive, NPR1 antag -2% and NIH3T3 tox -15%.
For COCCNC(=O)C1CCCCN1Cc1ccc(-c2cccs2)cc1 (centres undefined) the results were HEK cytotox 40µM* and NIH3T3 tox inconclusive.
O=C1Nc2ccc(-c3cccc(C(F)(F)F)c3)cc2C(=O)N2CCN(C(=O)c3cccnc3)C[C@H]12 was read as FLuc inh inactive, HEK cytotox inconclusive, NPR1 antag -4% and NIH3T3 tox -19%.
Cc1nn(C)c(C)c1CN(Cc1cnc(N2CCCCC2)nc1)C1CC1 was read as FLuc inh inconclusive, HEK cytotox 25µM*, NPR1 antag 13µM* and NIH3T3 tox inconclusive.
For COc1cc2cc(CN3CCC[C@@H]3CO)c(-c3cccc(Cl)c3)nc2cc1OC the results were FLuc inh inconclusive, HEK cytotox inconclusive, NPR1 antag 1% and NIH3T3 tox inconclusive.
`Cc1nc(-c2cccc(Cl)c2)n(CC(=O)NC(C)C)c(=O)c1CCO` gave FLuc inh inactive, HEK cytotox inconclusive, NPR1 antag 2% and NIH3T3 tox -9%.
`C=CCNC(=O)[C@@H]1CCCN1[C@@H](C(=O)NC)C1CCCCC1` gave FLuc inh inactive, HEK cytotox -15%[172 µM], NPR1 antag 1%[70.6 µM] and NIH3T3 tox -15%[138 µM].
COCCn1c(C)cnc1CC1CCN(C(=O)CC2CCCCC2)C1 (centres undefined) was read as HEK cytotox -14% and NIH3T3 tox -25%.
For COc1ccc(NC(=O)[C@@H]2C[C@@H](c3ccc(F)cc3)N(Cc3ccccc3)C2)cc1 the results were FLuc inh inactive, HEK cytotox inconclusive, NPR1 antag -19%[70.6 µM] and NIH3T3 tox -16%[138 µM].
Screening O=C1CC2(CCN(C(=O)c3ccc4c(c3)OCO4)CC2)Oc2cc(Cl)ccc21 returned FLuc inh inactive, HEK cytotox 45µM*, NPR1 antag -8% and NIH3T3 tox inconclusive.
`COc1ccc(CC(=O)N2CCN(c3nccc(Nc4ccccc4Cl)n3)CC2)cc1` gave HEK cytotox inconclusive and NIH3T3 tox 40µM*.
For O=C(NCC1CCCCC1)c1nc2sccn2c1-c1cccnc1 the results were HEK cytotox -30% and NIH3T3 tox inconclusive.
`CCCNC(=O)c1cccc2c1CCN2S(=O)(=O)c1ccc(C)cc1` gave FLuc inh inactive, HEK cytotox inconclusive, NPR1 antag inconclusive and NIH3T3 tox inconclusive.
For CC(=O)NC1(C)CCN(Cc2ccc(-c3ccccc3OCc3ccccc3)cc2)C1 (centres undefined) the results were FLuc inh inconclusive, HEK cytotox 32µM*, NPR1 antag -4%[70.6 µM] and NIH3T3 tox 32µM*.
For COc1ccc(CNC(=O)C2CCCCN2Cc2ccc(-c3ccccc3OC)cc2)cc1OC (centres undefined) the results were HEK cytotox 32µM* and NIH3T3 tox inconclusive.
`Cc1cc(C[C@@H]2COC[C@@H]2NC(=O)c2ccc3nc(C)sc3c2)on1` gave FLuc inh inactive, HEK cytotox 5%, NPR1 antag 5% and NIH3T3 tox inactive.
Screening COc1ccc(C(=O)N2CCC(Oc3ccc(-c4noc(C(C)C)n4)cc3)C2)cc1 (centres undefined) returned FLuc inh inactive, HEK cytotox 40µM*, NPR1 antag inconclusive and NIH3T3 tox inconclusive.
For Cn1cc(C2CCN(C(=O)c3c(Cl)cc(Cl)cc3Cl)CC2)c2ccccc21 the results were FLuc inh inactive, HEK cytotox inconclusive, NPR1 antag -12% and NIH3T3 tox inconclusive.
`CN(C)c1ncc2c(n1)C(C)(C(=O)NCc1cccc(F)c1)CCC2` (centres undefined) gave FLuc inh inactive, HEK cytotox inconclusive, NPR1 antag -2%[70.6 µM] and NIH3T3 tox inconclusive.
Screening CCC(C)Cc1nccc(C2(c3ccccc3Cl)CCNCC2)n1 (centres undefined) returned FLuc inh inactive, HEK cytotox 25µM*, NPR1 antag -4% and NIH3T3 tox 28µM*.
